Results filed as inconclusive are left out. Where a call stands in place of a potency, no number is given. Calls of active or inactive are those of the source. Unless noted, the call rests on the fitted dose curve; in most records, active means well fitted curve in the direction sought with a large enough effect; inconclusive means small, poorly fitted or top-dose-only effect, or another doubt; inactive means no such curve, though single readings can be large; an effect the other way counts as inactive or inconclusive.
Assays:
[1] = system: CP297; experiment: qHTS profiling for inhibitors of Plasmodium falciparum proliferation (AID 504749); further: nearly all actives have a fitted effect of over 60% in size; conditions: P. falciparum in erythrocytes, SYBR Green DNA, 72 h; series mostly up to 28.7 µM
In short: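 Quantitative HTS: compounds pinned into medium, infected erythrocytes added (0.3% parasitemia, 2.5% hematocrit), 72 h culture at 37 C under 5% CO2. Saponin/Triton lysis with SYBR Green I, overnight RT, then fluorescence read.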

[2] = qHTS profiling for inhibitors of Plasmodium falciparum (3D7) proliferation (AID 743322);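 further: infected erythrocytes exposed to compound for 72 h before lysis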; conditions: P. falciparum 3D7 proliferation; at 28.7 µM (top of the series)
In short: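 Parasite DNA was quantified by SYBR Green I fluorescence (ex 485, em 535 nm) after overnight lysis in saponin/Triton buffer at room temperature. Cultures at 0.3% parasitemia and 2.5% hematocrit were first exposed to compound for 72 h at 37 C; signals were normalised to artemisinin (0.29 uM) and vehicle wells.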

[3] = qHTS profiling for inhibitors of Plasmodium falciparum (DD2) proliferation (AID 743323; call rule not given here); conditions: lower = more inhibition; at 28.7 µM (top of the series)
In short: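 Parasite DNA quantified by SYBR Green fluorescence (ex 485, em 535 nm) after saponin/Triton lysis and overnight dark incubation. Cultures: 0.3% parasitemia, 2.5% hematocrit, 72 h, 37 C; data scaled between DMSO and 0.29 uM artemisinin.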

[4] = qHTS profiling for inhibitors of Plasmodium falciparum (HB3) proliferation (AID 743324); conditions: Plasmodium falciparum HB3 blood-stage proliferation; at 28.7 µM (top of the series)
In short: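 SYBR Green fluorescence (485 ex/535 em) of lysed cultures, incubated overnight at room temperature in the dark, quantifies parasite DNA. Infected erythrocytes at 0.3% parasitemia and 2.5% hematocrit were exposed 72 h; values normalized to DMSO and 0.29 uM artemisinin controls.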

[5] = biological target: Rap guanine nucleotide exchange factor 4 (Homo sapiens) (UniProt Q8WZA2); experiment: Confirmatory qHTS for agonist of cAMP-regulated guanine nucleotide exchange factor 4 (EPAC2) (AID 1645884); conditions: EPAC2 GEF activity, Rap1B-BODIPY-GDP fluorescence, percent relative to cAMP agonist control; series mostly up to 154 µM;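 further: nucleotide exchange releases bodipy-GDP from Rap1 and this lowers its fluorescence; nearly all actives have a fitted effect of over 65% in size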
[6] = biological target: Tumor susceptibility gene 101 protein (Homo sapiens) (UniProt Q99816); experiment: qHTS Assay for Iinhibitors of HIV-1 Budding by Blocking the Interaction of PTAP/TSG101: Hit Validation (AID 651600); conditions: PTAP peptide/TSG101 UEV interaction, biochemical assay; series mostly up to 57.5 µM; further: nearly all actives have a fitted effect of over 70% in size
In short: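 Fluorescence polarization binding assay: Tsg101 binding domain (10 uM final) pre-dispensed with compounds, then FITC-labeled PTAP-motif peptide (50 nM final) added; 20 min at r.t. in HEPES pH 7.5 buffer with NaCl, Tween 20, EDTA, TCEP.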

[7] = biological target: DNA repair nuclease/redox regulator APEX1 (Homo sapiens) (UniProt P27695); experiment: qHTS Validation Assay for Inhibitors of the Human Apurinic/apyrimidinic Endonuclease 1 (APE1) (AID 1705;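 further: TAMRA fluorescence gain over two minutes as APE1 cuts a quenched THF abasic duplex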); conditions: purified APE1 endonuclease activity, fluorescence, titration; series mostly up to 57.1 µM
In short: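 Human APE1 was preincubated with compound for 15 min at room temperature, then 50 nM (final) THF-abasic double-stranded DNA substrate bearing 5'-TAMRA and 3'-BHQ-2 was added. Incision-driven fluorescence rise (ex 525/em 598 nm) was read kinetically.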

[8] = Counterscreen for APE1 Inhibitors: Fluorescent Dye Displacement Validation Assay (AID 1707); conditions: fluorescent dye displacement from DNA; series mostly up to 57.1 µM
In short: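 Counterscreen flags promiscuous DNA binders: compounds displacing ThO from duplex DNA (abasic THF site, 50 nM) reduce 540 nm emission (480 nm excitation). ThO 250 nM final; Tris-HCl pH 7.5 with NaCl, MgCl2 and Tween-20.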

[9] = biological target: Endonuclease 4 (Escherichia coli (strain K12)) (UniProt P0A6C1); experiment: Counterscreen for APE1 Inhibitors: qHTS Validation Assay for Inhibitors of Endonuclease IV (AID 1708); conditions: E. coli endonuclease IV, DNA cleavage fluorescence; series mostly up to 57.1 µM
In short: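 Enzyme (2 nM) + compound, 15 min RT; add 50 nM TAMRA/BHQ-2 THF-site dsDNA; kinetic read ex525/em598, 3 reads/60 s; activity = read 3 − read 1. Buffer Tris pH 7.5, 50 mM NaCl, 2 mM MgCl2, DTT, Tween-20.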

[10] = qHTS for differential inhibitors of proliferation of Plasmodium falciparum line 7G8 (AID 1815); conditions: Plasmodium falciparum 7G8 proliferation inhibition; series mostly up to 28.7 µM;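 further: parasite growth measured after three days of incubation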
[11] = qHTS for differential inhibitors of proliferation of Plasmodium falciparum line GB4 (AID 1816); conditions: Potency: Plasmodium falciparum GB4 proliferation inhibition; series mostly up to 28.7 µM;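 further: parasite growth measured after 72 h incubation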
[12] = qHTS for differential inhibitors of proliferation of Plasmodium falciparum line D10 (AID 1877); conditions: series mostly up to 28.7 µM;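 further: parasites grown with compound for 72 h before DNA staining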
[13] = qHTS for differential inhibitors of proliferation of Plasmodium falciparum line Dd2 (AID 1882); conditions: Potency: Plasmodium falciparum Dd2 proliferation inhibition; series mostly up to 28.7 µM; further: nearly all actives have a fitted effect of over 65% in size
In short: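 SYBR Green DNA fluorescence (ex 485, em 535 nm) after overnight lysis quantifies parasite growth; compound exposure lasted 72 h at 37 C on infected red cells at 2.5% hematocrit, 0.3% parasitemia (final). Artemisinin 0.29 uM and vehicle wells define normalization.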

[14] = qHTS for differential inhibitors of proliferation of Plasmodium falciparum line W2 (AID 1883); conditions: Potency: Plasmodium falciparum W2 proliferation inhibition; series mostly up to 28.7 µM;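 further: parasites grown with compound for 72 h before lysis and staining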
[15] = qHTS for differential inhibitors of proliferation of Plasmodium falciparum line HB3 (AID 1886); conditions: Potency: Plasmodium falciparum HB3 proliferation inhibition; series mostly up to 28.7 µM;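 further: parasites grown with compound for 72 h before SYBR Green readout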
[16] = qHTS Assay for Modulators of Human Peripheral Myelin Protein 22 (PMP22) Expression/Activity (AID 1967; active means well fitted curve in the direction sought with a large enough effect in the signal ratio; the % refers to the signal ratio); conditions: Cell-based PMP22 reporter, dual-color luciferase ratio, mouse Pmp22 promoter in mouse Schwann cells; series mostly up to 115 µM
In short: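 MSC80 mouse Schwann cells stably carrying Pmp22 promoter–green click beetle luciferase plus EF-alpha–red luciferase control were dosed for 24h at 37 °C. Dual-colour luminescence was filter-overlap corrected; %Activity came from green/red ratio versus untreated cells.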

[17] = biological target: Ferritin light chain (Equus caballus) (UniProt P02791); experiment: qHTS Validation Assay for Identification of Novel General Anesthetics (AID 2323); conditions: horse apoferritin, anesthetic-site fluorescent probe displacement; series mostly up to 76.9 µM
In short: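 Competitive displacement of profluorescent 1-aminoanthracene (1-AMA, 50% saturated solution in PBS) from 10 uM horse-spleen apoferritin. Compounds incubated 10 min at room temperature; fluorescence read at 380 nm excitation/535 nm emission, normalized to free 1-AMA and complex, fitted with four-parameter Hill equation.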

[18] = biological target: ATP-dependent DNA helicase Q1 (Homo sapiens) (UniProt P46063); experiment: qHTS Validation Assay for Inhibitors of RecQ-Like Dna Helicase 1 (RECQ1) (AID 2353); conditions: recombinant RECQ1 helicase DNA unwinding assay; series mostly up to 25.6 µM
In short: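 RECQ1T1 50 nM; forked duplex (20 bp + 30-nt ss tails) 200 nM, ATP 2 mM final; pH 8.0, 2 mM MgCl2, 2.5 ug/ml poly(dI-dC); 15 min compound preincubation; discontinuous kinetic read over 2 h at RT.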

[19] = Validation screen for inhibitors of Lassa infection (AID 463096; calls by dose curve); conditions: Lassa virus infection, cell-based; series mostly up to 46.1 µM
[20] = Validation screen for small molecules that induce DNA re-replication in MCF 10A normal breast cells (AID 463097); conditions: MCF 10A cells, DNA re-replication phenotype imaging; series mostly up to 46.1 µM; further: nearly all actives have a fitted effect of over 60% in size
In short: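 Readout: Hoechst nuclear fluorescence intensity, 405 ex / 500-530 em, by scanning plate imager; re-replication scored as increase in nuclei with elevated DNA content. Cells exposed to compound 48 hr, 37 C, 5% CO2 beforehand.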

Sequence of DNA repair nuclease/redox regulator APEX1 (Homo sapiens) (P27695 whole entry, looked up): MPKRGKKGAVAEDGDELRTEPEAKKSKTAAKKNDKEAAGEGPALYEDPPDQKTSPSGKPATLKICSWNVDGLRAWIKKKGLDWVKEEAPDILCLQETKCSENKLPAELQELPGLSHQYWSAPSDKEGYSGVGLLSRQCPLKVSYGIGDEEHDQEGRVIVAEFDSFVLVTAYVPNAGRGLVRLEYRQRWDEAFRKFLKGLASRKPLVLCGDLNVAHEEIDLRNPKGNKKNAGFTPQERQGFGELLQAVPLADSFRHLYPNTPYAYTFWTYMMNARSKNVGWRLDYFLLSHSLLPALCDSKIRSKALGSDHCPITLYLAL
Sequence of Ferritin light chain (Equus caballus) (P02791 2-175 limits assumed): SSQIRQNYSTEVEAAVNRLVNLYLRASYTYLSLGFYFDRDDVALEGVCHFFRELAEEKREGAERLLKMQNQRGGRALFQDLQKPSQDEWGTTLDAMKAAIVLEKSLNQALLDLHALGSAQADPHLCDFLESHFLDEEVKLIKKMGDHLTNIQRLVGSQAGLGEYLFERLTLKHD
Sequence of ATP-dependent DNA helicase Q1 (Homo sapiens) (P46063 whole entry, looked up): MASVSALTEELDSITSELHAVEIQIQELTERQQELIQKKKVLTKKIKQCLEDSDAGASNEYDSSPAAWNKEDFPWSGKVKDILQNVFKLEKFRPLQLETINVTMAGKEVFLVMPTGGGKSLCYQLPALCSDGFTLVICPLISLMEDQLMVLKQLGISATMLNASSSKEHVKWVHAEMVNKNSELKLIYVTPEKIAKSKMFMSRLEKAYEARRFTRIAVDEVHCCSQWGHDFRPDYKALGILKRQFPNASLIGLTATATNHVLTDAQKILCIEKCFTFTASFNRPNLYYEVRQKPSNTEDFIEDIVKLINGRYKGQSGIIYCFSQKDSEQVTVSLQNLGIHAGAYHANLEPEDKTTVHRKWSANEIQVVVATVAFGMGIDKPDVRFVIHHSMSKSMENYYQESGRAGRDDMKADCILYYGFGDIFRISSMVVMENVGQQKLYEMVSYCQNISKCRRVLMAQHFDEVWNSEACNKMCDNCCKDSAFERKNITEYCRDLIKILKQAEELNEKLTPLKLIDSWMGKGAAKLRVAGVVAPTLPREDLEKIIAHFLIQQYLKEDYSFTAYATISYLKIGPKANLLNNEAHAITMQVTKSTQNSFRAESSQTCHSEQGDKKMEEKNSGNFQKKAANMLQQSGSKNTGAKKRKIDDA
Sequence of Tumor susceptibility gene 101 protein (Homo sapiens) (Q99816 whole entry, looked up, the tested form may be a part): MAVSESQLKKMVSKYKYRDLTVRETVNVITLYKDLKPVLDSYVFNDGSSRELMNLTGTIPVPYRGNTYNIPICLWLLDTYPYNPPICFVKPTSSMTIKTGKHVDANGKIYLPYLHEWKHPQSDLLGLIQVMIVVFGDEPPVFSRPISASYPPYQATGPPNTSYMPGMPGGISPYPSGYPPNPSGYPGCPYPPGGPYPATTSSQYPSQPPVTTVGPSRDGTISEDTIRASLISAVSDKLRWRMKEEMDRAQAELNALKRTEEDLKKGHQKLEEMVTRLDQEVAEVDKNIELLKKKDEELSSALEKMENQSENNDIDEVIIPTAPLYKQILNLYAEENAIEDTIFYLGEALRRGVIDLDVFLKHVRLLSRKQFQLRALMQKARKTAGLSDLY
Sequence of Rap guanine nucleotide exchange factor 4 (Homo sapiens) (Q8WZA2 whole entry, looked up): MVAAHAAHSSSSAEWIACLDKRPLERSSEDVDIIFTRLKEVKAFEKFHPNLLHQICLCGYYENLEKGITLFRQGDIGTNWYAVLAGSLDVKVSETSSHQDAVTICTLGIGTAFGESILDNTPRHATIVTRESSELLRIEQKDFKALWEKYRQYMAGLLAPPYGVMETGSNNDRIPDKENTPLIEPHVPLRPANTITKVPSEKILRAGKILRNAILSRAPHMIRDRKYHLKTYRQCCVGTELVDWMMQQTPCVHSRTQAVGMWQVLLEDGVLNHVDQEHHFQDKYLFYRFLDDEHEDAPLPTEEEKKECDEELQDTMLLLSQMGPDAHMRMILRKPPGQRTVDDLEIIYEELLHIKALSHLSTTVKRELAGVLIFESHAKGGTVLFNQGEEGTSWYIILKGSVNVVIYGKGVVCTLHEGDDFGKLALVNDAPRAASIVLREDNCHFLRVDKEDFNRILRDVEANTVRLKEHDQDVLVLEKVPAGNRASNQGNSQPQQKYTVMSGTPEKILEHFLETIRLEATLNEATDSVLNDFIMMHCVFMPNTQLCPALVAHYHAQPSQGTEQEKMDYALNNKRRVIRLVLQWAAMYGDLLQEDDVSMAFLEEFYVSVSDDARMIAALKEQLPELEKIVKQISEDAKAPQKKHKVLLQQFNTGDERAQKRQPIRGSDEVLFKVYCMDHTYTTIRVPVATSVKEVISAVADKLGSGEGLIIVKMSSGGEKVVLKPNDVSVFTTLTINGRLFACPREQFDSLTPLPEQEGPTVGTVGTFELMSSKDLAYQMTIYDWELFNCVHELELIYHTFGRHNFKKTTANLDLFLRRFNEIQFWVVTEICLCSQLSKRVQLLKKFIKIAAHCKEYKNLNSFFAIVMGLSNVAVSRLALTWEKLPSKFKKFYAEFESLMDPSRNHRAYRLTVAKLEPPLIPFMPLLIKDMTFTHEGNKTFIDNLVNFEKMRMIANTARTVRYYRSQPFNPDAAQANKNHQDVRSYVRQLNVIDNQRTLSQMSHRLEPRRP

**Q.** Which Potency [1] does the source give for `CCN1C[C@]2(COC)[C@H](O)C[C@H](OC)[C@]34C1C([C@H](OC)[C@H]23)[C@]1(OC(C)=O)C2[C@@H](OC(=O)c3ccccc3)C(O)(C[C@H]24)[C@@H](OC)[C@@H]1O` here?
**A.** inactive

**Q.** For `CCCCC[C@H]1C(=O)O[C@H](C)[C@H](NC(=O)c2cccc(NC=O)c2O)C(=O)O[C@@H](C)[C@@H]1OC(=O)CC(C)C`, which remaining parasite growth % (stronger effect = lower value) [2] is on record?
**A.** 20.4%

**Q.** And the activity, percent of control [3]?
**A.** 8.53%

**Q.** And the remaining proliferation (% of control), lower = more inhibition [4]?
**A.** 6.18%

**Q.** Which outcome [5] does the source give for `C=C(C)CN1CC[C@@]23c4c5ccc(O)c4O[C@H]2c2[nH]c4ccccc4c2C[C@]3(O)[C@@H]1C5` here?
**A.** inactive

**Q.** For `CC(C)C[C@H]1C(=O)N2CCCC2[C@]2(O)O[C@](NC(=O)[C@@H]3C=C4c5cccc6[nH]cc(c56)CC4N(C)C3)(C(C)C)C(=O)N12` (stereo not given in full), which outcome [6] is on record?
**A.** inactive

**Q.** With `N#CC(C#N)=Cc1ccc([N+](=O)[O-])c(O)c1` as the molecule, how does the Potency [7] read?
**A.** inactive

**Q.** And the Potency [8]?
**A.** inactive

**Q.** And the outcome [9]?
**A.** inactive

**Q.** And the Potency [10]?
**A.** inactive

**Q.** And the Potency [11]?
**A.** inactive

**Q.** And the Potency [12]?
**A.** inactive

**Q.** What about the Potency [13] of the same molecule?
**A.** inactive

**Q.** What about the Potency [14] of the same molecule?
**A.** inactive

**Q.** What about the Potency [15] of the same molecule?
**A.** inactive

**Q.** And the outcome [16]?
**A.** inactive

**Q.** What about the outcome [17] of the same molecule?
**A.** inactive

**Q.** What about the Potency [18] of the same molecule?
**A.** inactive

**Q.** And the Potency [19]?
**A.** inactive

**Q.** What about the Potency [20] of the same molecule?
**A.** inactive

Reference: PubChem BioAssay (NCATS)
